Data on 87 molecules can be found in PubChem BioAssay AID720504 (National Center for Advancing Translational Sciences (NCATS), 2013).

The whole screen tested about 360,000 compounds, of which about 10,000 (2.8%) were called active. About 4% were inconclusive and are not listed. The call rests on the fitted dose curve; in most records, active means well fitted inhibition curve with a large enough effect; inconclusive means small, poorly fitted or top-dose-only effect; inactive means flat fitted curve, though single readings scatter. Only a selection was taken, and actives are over-represented in it overall.
On the % scale 0 is the no-effect control and ±100 the full control effect; potency means the concentration at half of the fitted maximal effect.

The target of this test is Serine/threonine-protein kinase PLK1 (Homo sapiens) (UniProt P53350). Kind of test: qHTS for Inhibitors of PLK1-PDB (polo-like kinase 1 - polo-box domain): Primary Screen. Further: nearly all actives have a fitted effect of over 65% in size. On max response, negative = inhibition: series mostly up to about 57 µM. The note with it: Plk1 PBD binding of FITC phosphopeptide, fluorescence polarization.
Chain of Serine/threonine-protein kinase PLK1 (Homo sapiens) (P53350 whole entry, looked up, the tested form may be a part): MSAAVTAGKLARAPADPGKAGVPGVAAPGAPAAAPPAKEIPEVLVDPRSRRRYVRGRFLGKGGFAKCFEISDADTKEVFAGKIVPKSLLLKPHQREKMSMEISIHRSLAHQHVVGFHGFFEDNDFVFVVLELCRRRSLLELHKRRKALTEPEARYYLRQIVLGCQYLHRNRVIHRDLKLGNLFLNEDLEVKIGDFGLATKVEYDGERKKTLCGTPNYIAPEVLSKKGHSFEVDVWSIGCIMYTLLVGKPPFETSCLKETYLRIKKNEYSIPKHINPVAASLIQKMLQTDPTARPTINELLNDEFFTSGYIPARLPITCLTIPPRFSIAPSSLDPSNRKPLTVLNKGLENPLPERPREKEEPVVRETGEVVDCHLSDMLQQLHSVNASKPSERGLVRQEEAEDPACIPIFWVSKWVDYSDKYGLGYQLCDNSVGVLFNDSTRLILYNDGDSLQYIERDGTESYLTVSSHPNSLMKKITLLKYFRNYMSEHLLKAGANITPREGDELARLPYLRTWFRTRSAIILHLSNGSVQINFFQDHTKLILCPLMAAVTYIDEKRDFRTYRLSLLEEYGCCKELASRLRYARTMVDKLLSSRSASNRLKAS
Consider `CCOc1ccc(OCC)c(NC(=O)CCS(=O)(=O)c2ccc(C)cc2)c1`, for which the max response, negative = inhibition was -5.07% (inactive).

For the molecule `CCOC(=O)c1ccccc1NC(=O)c1c(N)n(C)c(=O)[nH]c1=O`, the max response, negative = inhibition is -13.3% (inactive).

Regarding `O=C1CCCCC1Sc1ccc(Cl)cc1[N+](=O)[O-]` (configuration not stated), the Potency is 4.74 µM (active).

As for `COc1ccc(NC(=O)C[C@H]2C(=O)N(CCc3ccccc3)C[C@@H]2C)cc1`, the max response, negative = inhibition was -7.3% (inactive).

`CCOC(=O)c1sc(=S)n(-c2cccc(OC)c2)c1N`: the Potency was 14.1 µM (active).

Take `COc1ccc(-n2nc3c(N4CCC(C(=O)NCc5ccccc5)CC4)nnc(C)c3c2C)cc1`: the max response, negative = inhibition was -9.59% (inactive).

Turning to `C=CS(=O)c1sc(Cl)c(N2CCOCC2)c1[N+](=O)[O-]` (configuration not stated), the Potency is 1.34 µM (active).

Take `CN(C)[C@@H]1C(=O)C(C(N)=O)=C(O)[C@@]2(O)C(=O)C3=C(O)c4c(O)ccc(Cl)c4[C@@H](O)[C@H]3C[C@@H]12`: the max response, negative = inhibition is -16.8% (inactive).

As to `COc1cc(F)ccc1-c1cc(C(=O)NCC2CCCCC2)[nH]n1`, the max response, negative = inhibition was 1.4% (inactive).

`O=C(O)c1ccccc1Cc1ccc(F)c2ccccc12`: the max response, negative = inhibition is -10.5% (inactive).

As for `COc1ccc(CNC(=O)c2ccc(-c3cccnc3)c3ccoc23)cc1OC`, the max response, negative = inhibition is -7.35% (inactive).

`COc1cc(/C=C2/C(=O)NN(c3ccc(F)cc3)C2=O)cc([N+](=O)[O-])c1O`: the max response, negative = inhibition was -17.7% (inactive).

For the molecule `CCCCC1(C(=O)OCC)NC(c2ccc(O)cc2)C2C(=O)N(c3ccccc3)C(=O)C21` (configuration not stated), the Potency is 11.9 µM (active).

With `COc1ccc(C)cc1NC(=S)N1CCOCC1`, the max response, negative = inhibition is -2.89% (inactive).

With `CC1(C(=O)NS(=O)(=O)c2cccs2)CCN1C(=O)Cc1ccc(-c2ccccc2)cc1` (configuration not stated), the max response, negative = inhibition is -1.09% (inactive).

With `COc1ccc2cc1Oc1ccc(cc1)C[C@H]1c3cc(c(OC)cc3CCN1C)Oc1c(O)c(OC)cc3c1[C@H](C2)N(C)CC3`, the max response, negative = inhibition was -6.01% (inactive).

As to `CC(C)N1CCc2c(sc(NC(=O)Cc3ccccc3)c2C#N)C1`, the max response, negative = inhibition is -26% (inactive).

In the case of `CCc1ccc2c(c1)NC(=O)C2(C)Cc1ccc(OC(F)(F)F)cc1` (configuration not stated), the max response, negative = inhibition was -1.5% (inactive).

On to `COC(=O)[C@@]12C[C@@H](CC(=O)N3CCCCC3)C(=O)N(Cc3ccc4c(c3)OCO4)C1=CCC(C)(C)C2`, for which the max response, negative = inhibition is 2.15% (inactive).

As to `Cc1ccc(NC(=O)[C@H](Cc2ccccc2)NC(=O)CC[C@H]2O[C@@H](n3ccc(=O)[nH]c3=O)[C@H](O)[C@@H]2O)cc1C`, the max response, negative = inhibition is -5.11% (inactive).

Take `Nc1ccc2nc3c(=O)[nH]c(=S)[nH]c3nc2c1`: the Potency was 2.67 µM (active).

Consider `COc1ccc(C2/C(=C(/O)c3ccccc3)C(=O)C(=O)N2C)c(OC)c1` (configuration not stated), for which the max response, negative = inhibition is 0.389% (inactive).

Consider `Cn1c(Cc2cccc3ccccc23)nnc1SCC(=O)N1CCN(c2cccc(Cl)c2)CC1`, for which the Potency was 29.9 µM (active).

On to `CC1(C)OC(=O)C2=C(CC(c3ccccc3)OC2CCc2ccccc2)O1` (configuration not stated), for which the max response, negative = inhibition is -6.04% (inactive).

With `COc1ccc(S(=O)(=O)N(C)C)cc1NC(=O)CSc1ncccn1`, the Potency was 15 µM (active).

In the case of `Cc1ccc(-c2nn(-c3ccccc3)cc2/C=C2\SC(=S)N(CCCCCC(=O)O)C2=O)o1`, the max response, negative = inhibition is 165% (inactive).

Regarding `COc1ccc(CN2C(=O)C(CC(=O)NCCN3CCOCC3)CC(C(=O)N(C(C)C)C(C)C)=C2C)cc1` (configuration not stated), the max response, negative = inhibition is 4.68% (inactive).

Take `CC(C)Sc1ncnc2c1cnn2-c1ccccc1`: the max response, negative = inhibition was 2.81% (inactive).

As for `COc1cncc(-c2cnc3sc(NCCc4ccccn4)nn23)c1`, the max response, negative = inhibition was -12.3% (inactive).

Take `N#Cc1cc([N+](=O)[O-])ccc1Oc1cccc(/C=N/NC(=O)c2ccc(Cl)cc2)c1`: the max response, negative = inhibition was 0.641% (inactive).

Regarding `O=[N+]([O-])c1c(NCCO)cc(Sc2nc3ccccc3s2)c2nonc12`, the Potency was 1.68 µM (active).

`CCCCOCCCNC(=O)C[C@@H]1C[C@@]2(C(=O)OC)CCCCC=C2N(CCC2=CCCCC2)C1=O`: the max response, negative = inhibition is 1.64% (inactive).

As to `Cc1c(CCC(=O)N[C@@H](CC(C)C)C(=O)O)c(=O)oc2c(C)c3oc4c(c3cc12)CCCC4`, the Potency is 29.9 µM (active).

Take `COc1ccc(C(=O)Nc2c(Cl)cc(Cl)cc2C(=O)N2CCC(C)CC2)cc1`: the max response, negative = inhibition was -14.4% (inactive).

For the molecule `CCOc1cc(C(=S)N2CCOCC2)ccc1OS(=O)(=O)c1ccc(Br)cc1`, the max response, negative = inhibition is -16.5% (inactive).

Take `S=C(NN=Cc1ccccn1)Nc1ccccn1`: the max response, negative = inhibition was -6.29% (inactive).

For `CC(C)(C)c1ccc(S(=O)(=O)NC(=O)C2(C)CCN2C(=O)CC2CC2)cc1` (configuration not stated), the max response, negative = inhibition was -12% (inactive).

Turning to `COc1cc(/C=N/NC(=S)Nc2cccnc2)cc(OC)c1O`, the max response, negative = inhibition is -21% (inactive).

For `CNC(=S)Nc1ccc([N+](=O)[O-])cc1`, the max response, negative = inhibition is -17.5% (inactive).

On to `COc1ccc(S(=O)(=O)N[C@@H]2C=C[C@@H](CC(=O)N3CCc4ccccc4C3)O[C@@H]2CO)cc1`, for which the max response, negative = inhibition was -0.456% (inactive).

For `COc1ccc2oc(=O)cc(-c3cc4ccccc4o3)c2c1`, the Potency is 26.7 µM (active).

`O=C(Nc1ccc(S(=O)(=O)N2CCCCC2)cc1)C1CC(=O)N(c2ccc(F)cc2)C1` (configuration not stated): the max response, negative = inhibition was -7.84% (inactive).

With `CC(=O)c1cccc(-c2cnc3c(NC=O)cc(-c4ccc(N(C)C)cc4)cn23)c1`, the max response, negative = inhibition is -10.2% (inactive).

`CC1CC(C)CN(C(=O)C2CC(=O)N(c3ccc(F)cc3)C2)C1` (configuration not stated): the max response, negative = inhibition is -7.49% (inactive).

Consider `Cc1nn(-c2ccccc2)c(C)c1C(=O)OCC(=O)NC(=O)NC1CCCCC1`, for which the Potency is 21.2 µM (active).

As to `COc1ccc(C2C3=C(CCCC3=O)N(CC(=O)O)C3=C2C(=O)CCC3)cc1`, the max response, negative = inhibition was -11.9% (inactive).

Consider `COc1ccc(C(C)(O)c2nc(-c3ccc(C)c(C)c3)cs2)cc1` (configuration not stated), for which the max response, negative = inhibition is -4.12% (inactive).

As for `CCc1nc2c(OCCOc3ccccc3)cccn2c1N(C)C(=O)c1cccs1`, the max response, negative = inhibition was -1.33% (inactive).

As to `C#CCNC(=O)C[C@@H]1C[C@@]2(C(=O)OCC)CCCC=C2N(Cc2ccco2)C1=O`, the max response, negative = inhibition is -6.05% (inactive).

Consider `O=C(Cn1cnc2ccccc2c1=O)Nc1cccc(S(=O)(=O)N2CCCCC2)c1`, for which the Potency is 26.7 µM (active).

With `C[C@H]1CCC(=O)N([C@H](CSc2ccccc2)Cc2ccccc2)CC1`, the max response, negative = inhibition was -3.56% (inactive).

As for `N#CCCN(C(=S)Nc1ccc(Cl)c(Cl)c1)C1CCCCC1`, the max response, negative = inhibition is -9.12% (inactive).

For `CCc1nc2c(OCCC3CCCCC3)cccn2c1N(C)C(=O)c1ccco1`, the max response, negative = inhibition was -5.85% (inactive).

With `COCCNC(=S)Nc1cc(S(=O)(=O)N2CCOCC2)ccc1N1CCCCC1`, the Potency was 2.99 µM (active).

For `O=C(c1cc(-c2ccc(Cl)cc2)on1)N1CCN(c2ccccc2)CC1`, the max response, negative = inhibition was -5.98% (inactive).

Consider `COc1ccc(S(=O)(=O)N(C)C[C@H]2OCc3cnnn3CCCC(=O)N([C@H](C)CO)C[C@H]2C)cc1`, for which the max response, negative = inhibition was -13.3% (inactive).

Turning to `COCC(C)NC(=O)c1ccc(Cl)c(Cl)c1` (configuration not stated), the max response, negative = inhibition was -9.11% (inactive).

Turning to `CCOC(=O)c1c(-n2cnnn2)sc(C)c1C`, the Potency is 26.7 µM (active).

In the case of `Cc1noc(C)c1C(=O)N1CCC1(C)C(=O)NS(=O)(=O)c1ccc(C#N)cc1` (configuration not stated), the max response, negative = inhibition was -3.77% (inactive).

Take `CC(C)(C)OC(=O)N1CCN(C(=O)c2[nH]c(C(F)(F)F)nc2-c2ccccc2)CC1`: the max response, negative = inhibition is 1.58% (inactive).

Turning to `CCc1ccccc1NC(=O)CN(C)S(=O)(=O)c1ccc2c(c1)c(=O)n(C)c(=O)n2C`, the max response, negative = inhibition is -2.91% (inactive).

`CC1(C)OC(=O)C2=C(C[C@@H](C3CC3)O[C@H]2c2ccc(Cl)cc2)O1`: the max response, negative = inhibition is -2.8% (inactive).

`NS(=O)(=O)c1ccc(CNC(=O)c2cnccn2)cc1`: the Potency is 16.8 µM (active).

Turning to `CC(C)CNC(=O)C1(C)CCCN1C(=O)CSc1ccccc1` (configuration not stated), the max response, negative = inhibition is -9.29% (inactive).

Turning to `C[C@@H]1CN([C@@H](C)CO)C(=O)c2c(c3ccccc3n2C)-c2ccccc2CO[C@H]1CN(C)C(=O)C1CC1`, the max response, negative = inhibition is -5.93% (inactive).

`COC(=O)CNC(=O)c1ccc(OC2CCN(C(=O)C3CC3)CC2)cc1`: the max response, negative = inhibition was -1.29% (inactive).

Take `CCOC(=O)N1CCN(C(=O)C[C@@H]2C[C@@]3(C(=O)OC)CCCCC=C3N(CCC3=CCCCC3)C2=O)CC1`: the max response, negative = inhibition was 4.13% (inactive).

As to `Cc1ccc(NC(=S)NCCc2ccc(Cl)cc2)c(C)c1`, the max response, negative = inhibition was -3.36% (inactive).

Turning to `Nc1nc2c(Br)ccc(Br)c2cc1C(=O)NCCc1ccccc1`, the max response, negative = inhibition was -9.21% (inactive).

Regarding `O=C(CN1C(=O)NC2(CCc3ccccc32)C1=O)NC1CCCCC1` (configuration not stated), the max response, negative = inhibition is 2.51% (inactive).

On to `CCC(C(=O)NC(C)(C)C)n1c(-c2ccccc2)nc2ccccc21` (configuration not stated), for which the max response, negative = inhibition was 0.0436% (inactive).

In the case of `O=C(NCc1ccccn1)[C@@H]1CCCN1C(=O)[C@@H]1CCCN1C(=O)c1ccccc1`, the max response, negative = inhibition was -3.01% (inactive).

Take `CCCc1c(-c2ccccc2F)ncn1Cc1ccccc1OC`: the max response, negative = inhibition was -1.08% (inactive).

In the case of `O=C(CCc1ccccc1)NNc1ccc(F)cc1`, the max response, negative = inhibition was -17.7% (inactive).

On to `Cc1ccc(-c2nc3ccc(Br)cn3c2Cc2ccccc2C(F)(F)F)cc1`, for which the max response, negative = inhibition was -28.5% (inactive).

With `O=C(/C=C/[C@H]1O[C@@H](n2ccc(=O)[nH]c2=O)[C@H](O)[C@@H]1O)NCc1ccccn1`, the max response, negative = inhibition was 0.76% (inactive).

Turning to `Cc1cn(C2C=CC(CO)O2)c(=O)[nH]c1=O` (configuration not stated), the Potency was 29.9 µM (active).

In the case of `CC1CCCC(NC(=O)COC(=O)c2ccccc2C(=O)N(C)C2CCCCC2)C1C` (configuration not stated), the max response, negative = inhibition was -13.1% (inactive).

With `Clc1ccc2c(c1)C1=C(C(c3ccncc3)O2)C(c2ccc(Br)cc2)n2ncnc2N1` (configuration not stated), the max response, negative = inhibition was -0.898% (inactive).

`O=S(=O)(Nc1ccc2nc(N3CCOCC3)sc2c1)c1ccccc1`: the max response, negative = inhibition is -10.1% (inactive).

On to `CN1OC[C@@H]2CN(C(=O)C(C)(C)C)[C@H](c3ccc(-n4ccnc4)cc3)C[C@@H]21`, for which the max response, negative = inhibition is -0.5% (inactive).

As for `Cc1ccccc1NC(=O)Cc1nc(COC(=O)C(C)(C)Oc2ccc(Cl)cc2)cs1`, the max response, negative = inhibition is -1.61% (inactive).

On to `Cc1ccc(OC(=O)CCC(=O)Nc2ccc(Br)cc2)cc1`, for which the max response, negative = inhibition was -3.3% (inactive).

With `CN(Cc1ccc(C(F)(F)F)cc1)C(=O)[C@H]1O[C@@H](n2cnc3c(N)ncnc32)[C@H](O)[C@@H]1O`, the max response, negative = inhibition was -3.67% (inactive).

As for `COc1ccc(C(=O)N2CCCC(C(=O)c3ccccc3OC)C2)cc1OC` (configuration not stated), the max response, negative = inhibition is -20.4% (inactive).

Consider `O=C(O)COc1nsnc1N1CCOCC1`, for which the max response, negative = inhibition is -5.74% (inactive).

Consider `CN1C(=O)/C(=C\c2cc(Br)cs2)c2ccccc21`, for which the max response, negative = inhibition was 9.61% (inactive).
